Assay [1] concerns the target Mitogen-activated protein kinase 3 (Homo sapiens) (UniProt P27361). The following applies: at 1 µM.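 Further: values are mean percent inhibition of MAPK3.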
In assay [2] the target is SRSF protein kinase 3 (Homo sapiens) (UniProt Q9UPE1). The following applies: at 0.1 µM.
For assay [3] the target is unchanged. The following applies: at 1 µM.
The target of assay [4] is Mitogen-activated protein kinase 14 (Homo sapiens) (UniProt Q16539). As to conditions: at 0.1 µM.
The target is the same in assay [5]. The following applies: at 1 µM.
Assay [6] deals with Mitogen-activated protein kinase 11 (Homo sapiens) (UniProt Q15759). As to conditions: at 0.1 µM.
Mitogen-activated protein kinase 11 (Homo sapiens), sequence (Q15759 whole entry): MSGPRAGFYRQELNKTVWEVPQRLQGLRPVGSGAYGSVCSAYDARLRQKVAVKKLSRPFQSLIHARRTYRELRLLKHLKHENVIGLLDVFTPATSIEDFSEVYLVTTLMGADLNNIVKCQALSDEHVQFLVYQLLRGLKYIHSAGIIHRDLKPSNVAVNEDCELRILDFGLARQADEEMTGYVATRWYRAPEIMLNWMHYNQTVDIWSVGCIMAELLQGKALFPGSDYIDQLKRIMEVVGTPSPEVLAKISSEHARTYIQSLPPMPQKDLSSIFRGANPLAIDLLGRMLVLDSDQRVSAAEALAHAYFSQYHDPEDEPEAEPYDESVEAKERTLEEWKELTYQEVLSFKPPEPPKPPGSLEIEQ
For assay [7] the target is unchanged. The following applies: at 1 µM.
The target of assay [8] is T1, Mitogen-activated protein kinase 13 (Homo sapiens) (UniProt O15264).
T1 sequence (whole entry): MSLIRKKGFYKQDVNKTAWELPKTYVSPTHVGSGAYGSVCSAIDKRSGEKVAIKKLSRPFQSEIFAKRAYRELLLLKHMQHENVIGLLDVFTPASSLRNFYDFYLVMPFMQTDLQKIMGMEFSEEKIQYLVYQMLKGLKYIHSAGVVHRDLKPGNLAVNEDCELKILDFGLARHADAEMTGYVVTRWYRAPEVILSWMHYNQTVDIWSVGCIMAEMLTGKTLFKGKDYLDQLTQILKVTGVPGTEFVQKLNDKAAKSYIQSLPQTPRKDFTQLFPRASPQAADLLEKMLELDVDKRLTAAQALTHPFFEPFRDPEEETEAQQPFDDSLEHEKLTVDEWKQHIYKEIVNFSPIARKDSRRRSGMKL
As to conditions: at 0.1 µM.

Assay [9] addresses T1, Mitogen-activated protein kinase 13 (Homo sapiens). As to conditions: at 1 µM.
For assay [10], the target named is T2, Mitogen-activated protein kinase 12 (Homo sapiens) (UniProt P53778).
T2 sequence (whole entry): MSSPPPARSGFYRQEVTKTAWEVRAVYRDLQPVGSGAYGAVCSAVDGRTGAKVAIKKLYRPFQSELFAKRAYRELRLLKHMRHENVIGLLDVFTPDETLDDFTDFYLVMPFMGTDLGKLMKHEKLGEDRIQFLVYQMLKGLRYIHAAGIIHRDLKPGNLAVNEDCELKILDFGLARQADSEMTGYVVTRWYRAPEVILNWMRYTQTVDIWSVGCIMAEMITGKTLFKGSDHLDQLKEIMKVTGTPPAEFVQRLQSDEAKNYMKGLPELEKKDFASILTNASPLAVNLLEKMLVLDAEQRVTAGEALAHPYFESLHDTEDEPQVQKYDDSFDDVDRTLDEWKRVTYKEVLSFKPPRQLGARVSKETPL
The following applies: at 0.1 µM.

Assay [11] concerns the target T2, Mitogen-activated protein kinase 12 (Homo sapiens). As to conditions: at 1 µM.
The target of assay [12] is SRSF protein kinase 1 (Homo sapiens) (UniProt Q96SB4). As to conditions: at 0.1 µM.
SRSF protein kinase 1 (Homo sapiens), sequence (Q96SB4 whole entry): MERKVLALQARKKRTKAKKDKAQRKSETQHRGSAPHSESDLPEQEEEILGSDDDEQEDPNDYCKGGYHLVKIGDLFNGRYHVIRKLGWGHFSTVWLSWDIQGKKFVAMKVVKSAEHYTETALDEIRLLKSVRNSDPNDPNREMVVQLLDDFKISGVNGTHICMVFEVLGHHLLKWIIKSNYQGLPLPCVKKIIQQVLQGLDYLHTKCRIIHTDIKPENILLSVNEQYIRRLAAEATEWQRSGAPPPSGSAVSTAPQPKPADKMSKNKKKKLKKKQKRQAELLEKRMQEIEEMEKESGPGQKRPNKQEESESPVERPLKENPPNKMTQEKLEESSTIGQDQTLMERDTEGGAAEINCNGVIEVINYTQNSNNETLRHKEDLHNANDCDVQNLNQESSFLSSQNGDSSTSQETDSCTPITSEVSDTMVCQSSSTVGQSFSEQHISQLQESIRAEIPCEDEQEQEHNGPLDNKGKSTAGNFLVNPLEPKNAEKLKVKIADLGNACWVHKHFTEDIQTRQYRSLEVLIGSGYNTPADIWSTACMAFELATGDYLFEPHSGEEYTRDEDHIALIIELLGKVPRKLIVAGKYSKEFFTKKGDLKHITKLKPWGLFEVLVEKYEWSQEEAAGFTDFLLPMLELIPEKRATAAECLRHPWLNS
The target is the same in assay [13]. The following applies: at 1 µM.
In assay [14] the target is Phosphatidylinositol 4,5-bisphosphate 3-kinase catalytic subunit alpha isoform (Homo sapiens) (UniProt P42336). As to conditions: at 0.1 µM.
Phosphatidylinositol 4,5-bisphosphate 3-kinase catalytic subunit alpha isoform (Homo sapiens), sequence (P42336 whole entry, canonical isoform): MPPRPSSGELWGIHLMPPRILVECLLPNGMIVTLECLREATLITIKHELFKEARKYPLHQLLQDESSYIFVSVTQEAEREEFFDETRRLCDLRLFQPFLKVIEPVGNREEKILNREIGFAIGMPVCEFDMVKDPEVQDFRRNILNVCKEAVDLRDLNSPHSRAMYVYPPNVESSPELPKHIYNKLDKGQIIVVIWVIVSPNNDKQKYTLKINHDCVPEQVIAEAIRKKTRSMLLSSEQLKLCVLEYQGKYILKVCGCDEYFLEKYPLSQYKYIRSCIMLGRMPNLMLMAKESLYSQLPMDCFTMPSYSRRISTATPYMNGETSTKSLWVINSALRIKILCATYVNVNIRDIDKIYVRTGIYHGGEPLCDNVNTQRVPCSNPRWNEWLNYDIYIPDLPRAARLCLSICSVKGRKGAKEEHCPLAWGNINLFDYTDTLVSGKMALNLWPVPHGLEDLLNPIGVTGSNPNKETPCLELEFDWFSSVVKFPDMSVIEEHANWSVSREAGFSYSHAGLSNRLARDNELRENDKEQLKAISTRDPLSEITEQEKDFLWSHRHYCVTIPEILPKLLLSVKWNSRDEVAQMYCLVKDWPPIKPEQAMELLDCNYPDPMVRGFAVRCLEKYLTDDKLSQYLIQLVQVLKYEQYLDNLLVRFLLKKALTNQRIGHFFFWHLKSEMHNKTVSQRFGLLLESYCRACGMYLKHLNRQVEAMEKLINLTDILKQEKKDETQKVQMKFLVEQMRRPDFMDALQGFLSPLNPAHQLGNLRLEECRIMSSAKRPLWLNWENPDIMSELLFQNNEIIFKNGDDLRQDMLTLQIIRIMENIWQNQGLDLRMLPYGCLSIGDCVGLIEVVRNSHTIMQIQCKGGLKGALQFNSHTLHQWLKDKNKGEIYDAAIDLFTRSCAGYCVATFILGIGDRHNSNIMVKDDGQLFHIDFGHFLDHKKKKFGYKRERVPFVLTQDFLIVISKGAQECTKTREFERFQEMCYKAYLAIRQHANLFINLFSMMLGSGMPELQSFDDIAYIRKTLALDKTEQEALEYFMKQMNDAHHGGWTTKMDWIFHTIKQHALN
The target is the same in assay [15]. As to conditions: at 1 µM.
The target in assay [16] is T3, Phosphatidylinositol 4,5-bisphosphate 3-kinase catalytic subunit delta isoform (Homo sapiens) (UniProt O00329).
T3 sequence (whole entry): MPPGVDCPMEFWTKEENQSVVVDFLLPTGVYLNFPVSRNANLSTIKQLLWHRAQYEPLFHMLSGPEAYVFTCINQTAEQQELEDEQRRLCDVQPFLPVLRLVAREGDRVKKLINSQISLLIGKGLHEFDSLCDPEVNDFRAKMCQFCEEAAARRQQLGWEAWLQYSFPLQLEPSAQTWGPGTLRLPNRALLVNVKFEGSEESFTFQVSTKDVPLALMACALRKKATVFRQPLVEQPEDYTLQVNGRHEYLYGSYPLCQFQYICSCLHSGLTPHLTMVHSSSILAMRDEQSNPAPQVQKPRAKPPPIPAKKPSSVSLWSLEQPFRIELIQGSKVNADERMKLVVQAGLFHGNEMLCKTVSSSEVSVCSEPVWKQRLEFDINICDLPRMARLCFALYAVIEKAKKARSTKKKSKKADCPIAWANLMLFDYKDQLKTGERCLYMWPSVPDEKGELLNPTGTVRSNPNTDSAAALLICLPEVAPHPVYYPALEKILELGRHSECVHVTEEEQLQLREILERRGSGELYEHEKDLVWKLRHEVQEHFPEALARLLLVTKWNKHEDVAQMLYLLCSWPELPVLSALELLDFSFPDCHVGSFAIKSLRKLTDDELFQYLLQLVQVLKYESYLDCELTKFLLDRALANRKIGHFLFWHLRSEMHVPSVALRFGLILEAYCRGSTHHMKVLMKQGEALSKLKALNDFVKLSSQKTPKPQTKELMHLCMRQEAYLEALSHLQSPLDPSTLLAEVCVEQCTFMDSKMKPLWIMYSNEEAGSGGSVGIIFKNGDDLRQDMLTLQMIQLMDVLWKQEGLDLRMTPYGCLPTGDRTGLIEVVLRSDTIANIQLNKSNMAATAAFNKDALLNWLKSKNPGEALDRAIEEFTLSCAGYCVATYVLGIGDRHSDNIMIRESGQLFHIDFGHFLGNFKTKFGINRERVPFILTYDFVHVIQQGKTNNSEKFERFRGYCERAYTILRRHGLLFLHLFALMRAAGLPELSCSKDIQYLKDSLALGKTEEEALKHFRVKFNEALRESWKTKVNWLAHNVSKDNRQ
The following applies: at 0.1 µM.

For assay [17], the target named is T3, Phosphatidylinositol 4,5-bisphosphate 3-kinase catalytic subunit delta isoform (Homo sapiens). The following applies: at 1 µM.
For assay [18], the target named is Phosphatidylinositol 4-kinase beta (Homo sapiens) (UniProt Q9UBF8). The following applies: at 0.1 µM.
Phosphatidylinositol 4-kinase beta (Homo sapiens), sequence (Q9UBF8 2-816 limits assumed): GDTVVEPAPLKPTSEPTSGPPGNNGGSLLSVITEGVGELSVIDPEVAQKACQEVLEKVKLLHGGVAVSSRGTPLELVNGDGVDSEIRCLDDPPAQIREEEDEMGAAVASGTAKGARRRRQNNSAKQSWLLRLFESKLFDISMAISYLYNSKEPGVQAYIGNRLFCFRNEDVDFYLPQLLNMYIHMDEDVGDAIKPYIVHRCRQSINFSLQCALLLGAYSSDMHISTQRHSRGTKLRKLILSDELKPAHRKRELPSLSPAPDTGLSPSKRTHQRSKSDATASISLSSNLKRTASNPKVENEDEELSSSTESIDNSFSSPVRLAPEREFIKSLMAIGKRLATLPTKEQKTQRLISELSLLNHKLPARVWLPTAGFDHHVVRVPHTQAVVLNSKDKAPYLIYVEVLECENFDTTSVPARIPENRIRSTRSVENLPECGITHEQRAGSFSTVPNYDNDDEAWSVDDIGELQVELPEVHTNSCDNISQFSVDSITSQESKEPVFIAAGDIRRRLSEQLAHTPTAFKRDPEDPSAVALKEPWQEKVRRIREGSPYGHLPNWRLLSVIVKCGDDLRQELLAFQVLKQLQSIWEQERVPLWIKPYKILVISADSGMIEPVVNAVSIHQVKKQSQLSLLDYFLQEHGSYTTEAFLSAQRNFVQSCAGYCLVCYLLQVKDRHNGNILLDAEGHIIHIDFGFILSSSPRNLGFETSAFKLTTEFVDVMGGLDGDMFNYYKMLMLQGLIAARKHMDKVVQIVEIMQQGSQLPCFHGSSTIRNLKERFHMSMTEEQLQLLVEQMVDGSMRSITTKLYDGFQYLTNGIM
The target is the same in assay [19]. As to conditions: at 1 µM.
In assay [20] the target is Sphingosine kinase 1 (Homo sapiens) (UniProt Q9NYA1). The following applies: at 0.1 µM.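 Further: mean percent inhibition of SPHK1 activity, measured within the GSK PKIS screening panel.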
Sphingosine kinase 1 (Homo sapiens), sequence (Q9NYA1 whole entry): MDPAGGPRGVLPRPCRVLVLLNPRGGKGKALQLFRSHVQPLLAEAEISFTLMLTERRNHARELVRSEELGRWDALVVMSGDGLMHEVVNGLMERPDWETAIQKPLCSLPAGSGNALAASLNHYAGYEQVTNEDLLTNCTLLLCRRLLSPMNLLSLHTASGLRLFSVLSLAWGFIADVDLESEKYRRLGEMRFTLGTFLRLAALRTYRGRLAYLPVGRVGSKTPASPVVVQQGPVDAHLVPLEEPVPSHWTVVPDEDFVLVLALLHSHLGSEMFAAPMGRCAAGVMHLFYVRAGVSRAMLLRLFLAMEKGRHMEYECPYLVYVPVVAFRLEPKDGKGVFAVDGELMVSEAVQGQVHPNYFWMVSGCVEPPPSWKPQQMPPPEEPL

Mitogen-activated protein kinase 3 (Homo sapiens), sequence (P27361 whole entry): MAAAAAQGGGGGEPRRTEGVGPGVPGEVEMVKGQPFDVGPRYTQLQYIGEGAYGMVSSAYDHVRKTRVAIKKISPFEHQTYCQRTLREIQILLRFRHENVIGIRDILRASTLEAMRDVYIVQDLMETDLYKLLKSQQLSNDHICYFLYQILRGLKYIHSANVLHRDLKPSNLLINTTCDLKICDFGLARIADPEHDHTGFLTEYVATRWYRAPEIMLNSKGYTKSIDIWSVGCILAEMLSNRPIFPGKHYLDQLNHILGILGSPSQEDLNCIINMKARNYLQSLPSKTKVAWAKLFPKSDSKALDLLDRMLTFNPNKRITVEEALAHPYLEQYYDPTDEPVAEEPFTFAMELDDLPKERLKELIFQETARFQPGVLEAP
SRSF protein kinase 3 (Homo sapiens), sequence (Q9UPE1 whole entry): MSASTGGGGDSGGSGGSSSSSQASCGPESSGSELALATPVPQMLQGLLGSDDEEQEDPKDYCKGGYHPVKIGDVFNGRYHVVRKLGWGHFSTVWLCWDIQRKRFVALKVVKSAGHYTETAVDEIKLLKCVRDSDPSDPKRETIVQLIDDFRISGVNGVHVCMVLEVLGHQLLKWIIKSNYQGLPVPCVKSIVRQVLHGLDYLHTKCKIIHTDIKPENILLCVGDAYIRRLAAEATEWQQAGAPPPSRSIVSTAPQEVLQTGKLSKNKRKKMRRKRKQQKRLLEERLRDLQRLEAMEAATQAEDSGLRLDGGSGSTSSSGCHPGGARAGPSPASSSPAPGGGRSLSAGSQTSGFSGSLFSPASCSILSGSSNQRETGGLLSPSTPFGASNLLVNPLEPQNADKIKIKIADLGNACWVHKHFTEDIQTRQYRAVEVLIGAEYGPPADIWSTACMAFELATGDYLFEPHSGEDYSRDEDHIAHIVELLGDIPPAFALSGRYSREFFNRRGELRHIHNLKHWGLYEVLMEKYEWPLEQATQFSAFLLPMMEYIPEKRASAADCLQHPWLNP
Mitogen-activated protein kinase 14 (Homo sapiens), sequence (Q16539 whole entry): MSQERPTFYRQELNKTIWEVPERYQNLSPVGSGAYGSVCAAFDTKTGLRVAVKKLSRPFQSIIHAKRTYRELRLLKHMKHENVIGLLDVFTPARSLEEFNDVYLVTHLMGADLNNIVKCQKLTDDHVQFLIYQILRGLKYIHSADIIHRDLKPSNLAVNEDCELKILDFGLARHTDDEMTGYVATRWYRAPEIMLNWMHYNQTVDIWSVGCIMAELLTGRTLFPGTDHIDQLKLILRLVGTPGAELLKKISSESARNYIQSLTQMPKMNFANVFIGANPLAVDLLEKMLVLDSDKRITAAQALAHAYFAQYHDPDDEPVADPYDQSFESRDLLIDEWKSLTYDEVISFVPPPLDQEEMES

As to `COc1cccc(-n2ncc3c(N/N=C/c4ccc(C)cc4)ncnc32)c1`, the inhibition in assay [1] came to 3.26%; in assay [2], 3.27%; in assay [3], 0.15%; in assay [4], 6.95%; in [5], 9.02%; in assay [6] it was 1.15%. The inhibition in assay [7] was 4.42%; in [8] it was 4.61%; in assay [9], 6.26%; in assay [10] it was 3.81%; in assay [11], 6.67%; in assay [12], -3.85%. Further, the inhibition is -1.68% in assay [13]; 5.44% in assay [14]; 7.64% in assay [15]; 1.43% in assay [16]; 5.9% in assay [17]; -1.45% in [18]. The figures for the inhibition in assay [19] and in assay [20] were 3.16% and 3.47%, respectively.

In the case of `COC(=O)Nc1nc2cc(Oc3ccc(NC(=O)Nc4cccc(Br)c4)cc3)ccc2[nH]1`, the inhibition in assay [1] is 3.83%; in assay [2], -0.78%; in assay [3], 1.64%; in assay [4], 7.25%; in assay [5] it was 17.1%; in assay [6], 7.96%. Moreover, the inhibition in assay [7] is 17%; in assay [8] it was 2.44%; in assay [9], 0.89%; in assay [10] it was 2.07%; in assay [11] it was 1.52%; in [12] it was -2.5%. Also, the inhibition in assay [13] is -2.45%; in [14], 0.99%; in [15] it was 8.57%; in [16], 1.03%; in assay [17] it was 7.1%; in assay [18], 0.03%. Moreover, the inhibition is -5.6% in [19] and -1.27% in [20].

Regarding `Cc1nc(-c2ccccc2)n2nc(NCCCN3CCOCC3)ncc12`, the inhibition was 1.02% in [1]; -0.13% in assay [2]; -0.34% in assay [3]; 3.9% in assay [4]; 3.71% in [5]; 1.59% in [6]. For the same molecule, the inhibition in [7] was 2.11%; in assay [8], 1.83%; in assay [9], 1.77%; in assay [10] it was 1.57%; in assay [11], 2.42%; in [12] it was -2.28%. The inhibition in [13] was -2.05%; in assay [14], 1.91%; in assay [15], 1.2%; in assay [16] it was -0.22%; in [17], 0.85%; in assay [18] it was 4.37%. Further, the results for the inhibition in [19] and in assay [20] were 0.1% and 0.59%, respectively.

Take `O=C(Nc1ccc(Oc2ccc3[nH]c(NC(=O)c4ccco4)nc3c2)cc1)Nc1cc(C(F)(F)F)ccc1F`: the inhibition amounted to 2.24% in assay [1]; 2.34% in assay [2]; 39.6% in assay [3]; 4.66% in [4]; 39.4% in assay [5]; 4.14% in assay [6]. In addition, the inhibition is 31.7% in assay [7]; 1.18% in assay [8]; 1.53% in assay [9]; -4.43% in [10]; 3.11% in [11]; -0.3% in assay [12]. In addition, the inhibition in [13] was 5.87%; in [14] it was -0.31%; in assay [15] it was 0.01%; in [16], 0.36%; in assay [17], 2.96%; in assay [18] it was 1.45%. Moreover, the inhibition in [19] was determined as 1.53%; in assay [20], 0.3%.

Consider `NS(=O)(=O)c1ccc(NC=C2C(=O)Nc3ccc4ncsc4c32)cc1`, for which the inhibition in [1] is 28.1%; in assay [2], -0.67%; in [3], -0.55%; in assay [4], 5.49%; in assay [5] it was 18.7%; in [6], 9.06%. For the same molecule, the inhibition in assay [7] was 27.3%; in assay [8], 1.67%; in assay [9], 9.03%; in assay [10], 1.56%; in assay [11], 5.67%; in assay [12], -2.53%. The inhibition in [13] is -1.62%; in assay [14] it was 3.58%; in assay [15], 13.1%; in [16] it was 5.31%; in assay [17] it was 27.3%; in [18], -1.46%. Also, the figures for the inhibition in assay [19] and in assay [20] were 4.92% and 1.36%, respectively.

For `COc1cc(Nc2nccc(-c3cnn4ncccc34)n2)cc(OC)c1`, the inhibition in [1] was 9.37%; in assay [2], -0.86%; in assay [3], -1.27%; in assay [4], 2.59%; in assay [5], 10.3%; in [6], 2.14%. Moreover, the inhibition in [7] is 10.7%; in [8] it was 1.49%; in [9], 12.1%; in [10] it was 1.04%; in assay [11], 5.11%; in [12], -0.28%. The inhibition in assay [13] was 4.85%; in assay [14], 2.19%; in assay [15], 20.5%; in assay [16], 6.1%; in [17], 35%; in [18], -0.41%. For the same molecule, the inhibition in assay [19] is 14.9%; in assay [20], 0%.

Regarding `COc1ccc2ncnc(Nc3ccc(OCc4ccccc4)cc3)c2c1`, the inhibition in assay [1] was 4.61%; in assay [2] it was -1.92%; in assay [3], 0.73%; in assay [4] it was 5.87%; in assay [5], 10.2%; in assay [6], 2.79%. Besides, the inhibition was 7.38% in [7]; 0.25% in [8]; 1.34% in assay [9]; -0.24% in assay [10]; 1.88% in [11]; -1.2% in assay [12]. The inhibition is -0.4% in [13]; 2.14% in [14]; 1.05% in assay [15]; 1.99% in assay [16]; 2.84% in assay [17]; 1.57% in [18]. For the same molecule, the inhibition is 1.15% in assay [19] and -0.95% in assay [20].

As usually defined, the inhibition is the relative decrease from the control value, in per cent.

Source of the values: ChEMBL document CHEMBL1961873, “Compounds: GSK PKIS; Assays: Nanosyn kinase panel” (2012).
